Bioassay records: PubChem BioAssay, National Center for Advancing Translational Sciences (NCATS)
Shown are actives, neighbours in structure and some others; about 7.9% of the full set was active somewhere.
FMDV antiviral: antivirals against foot and mouth disease virus; FMDV antiviral cell-based qHTS; 410,000 compounds, 1.2% hits; AID 1159524; Potency, µM (highest dose often 57.9 µM), most hits filed as inhibitors; calls by dose curve; tested in HEK293T cells; note: read-out not given here; nearly all actives have a fitted effect of over 45% in size
HCV inhibitor: inhibitors of hepatitis C virus infection. Huh7.5.1 HCVcc-Cre infection, luciferase reporter, 44 h. Potency, µM (doses to about 41.8 µM), usual class: inhibitors. AID 651820. 340,000 compounds, 3.4% hits; active = well fitted inhibition curve with a large enough effect; inconclusive = small, poorly fitted or top-dose-only effect, or another doubt; inactive = no such curve, though single readings can be large or run the other way
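Infectious HCVcc-Cre (~0.5 moi) was added to cells just after compound, with cells seeded 4 h earlier at 1,000 per well. Luciferase activity after 44 h culture reported infection; substrate was incubated 15 min at room temperature before reading.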
Marburg entry inh: Marburg virus entry inhibition | AID 540276 | 300,000 compounds, 1.8% hits | Potency, µM (series often up to 37.8 µM), hits mostly inhibitors | Marburg virus pseudotyped entry inhibition, cell reporter; calls by dose curve; tested in HEK293 cells
Lassa entry inh: inhibitors of Lassa virus binding or cell entry; AID 540256; Lassa virus pseudotype entry inhibition, cell reporter; 300,000 compounds, 1.2% hits; Potency, µM (doses to about 37.9 µM), hits mostly inhibitors; calls by dose curve; tested in HEK293 cells; note: nearly all actives have a fitted effect of over 50% in size
HCMV antiviral: human cytomegalovirus inhibition. activity change, negative = inhibition, % at 57.5 µM. 410,000 compounds, 4.5% hits. HFF cells, HCMV-luciferase reporter, 72 h; hits give low values; in the data active = activity change below about -60%; inconclusive = no clear call, values can overlap the other calls; inactive = above about -39%
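Luciferase read-out from HCMV-luciferase-infected HFFs (MOI 1 PFU/cell) 72 h post infection at 37C; compounds added after 16 h cell attachment; activity normalized between buffer-only basal and Salinomycin (10uM) inhibitor controls.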
Large screens that a line does not name were inactive.

C[C@@H]1CN(Cc2ccc3c(c2)CN(C(=O)CCc2nc4ccc(F)cc4[nH]2)CCO3)C[C@H](C)O1	none (no result: HCV inhibitor, Marburg entry inh, Lassa entry inh, HCMV antiviral)
CCN(CC(=O)Nc1ccc(OC)cc1)C(=O)C1CC(=O)N(Cc2ccccc2)C1 (configuration not stated)	none (no result: HCV inhibitor, Marburg entry inh, Lassa entry inh)
COc1cccc(F)c1C(C[N+](=O)[O-])c1c(N)n(C)c(=O)n(C)c1=O (configuration not stated)	FMDV antiviral 31.6µM, HCV inhibitor 7.94µM, HCMV antiviral -99.6 (no result: Marburg entry inh, Lassa entry inh)
C[C@@H]1CN([C@@H](C)CO)C(=O)c2cc(Br)cnc2O[C@H]1CN(C)C(=O)Nc1ccccc1	FMDV antiviral inconclusive (no result: HCV inhibitor, Marburg entry inh, Lassa entry inh)
O=C(NC1=NCCS1)c1ccccc1OCc1ccccc1Cl	HCV inhibitor 12.6µM (no result: Marburg entry inh, Lassa entry inh)
CCOc1ccc(C(=O)Nc2ccc3c(c2)OCO3)cc1OCC	HCV inhibitor 5.6µM
COc1ccc(-c2nc(-c3ccccc3)c(-c3cc([N+](=O)[O-])ccc3C)[nH]2)cc1OC	HCV inhibitor 16µM, Marburg entry inh inconclusive, Lassa entry inh inconclusive, HCMV antiviral -80
Cc1ccc(C(=O)N/N=C(/CC(=O)c2cccs2)C(F)(F)F)cc1	Marburg entry inh inconclusive, Lassa entry inh inconclusive, HCMV antiviral -86
CCOc1ccc(S(=O)(=O)Nc2ccc(OC)c(Cl)c2)c2cccnc12	none (no result: HCV inhibitor)
CN(C)c1ccc(C(CNS(=O)(=O)c2ccc([N+](=O)[O-])cc2)N2CCOCC2)cc1 (configuration not stated)	none
Cc1ccc(S(=O)(=O)NCC2CCC(C(=O)NCCCN3CCCC3=O)CC2)cc1 (configuration not stated)	HCMV antiviral -62
CN(C)S(=O)(=O)c1ccc2c(c1)C(=O)c1cc(S(=O)(=O)N(C)C)ccc1CC2	none (no result: HCV inhibitor, Marburg entry inh, Lassa entry inh)
O=C(Oc1ccc2c(-c3ccccc3)cc(=O)oc2c1)c1cccs1	HCMV antiviral -67
COCCOC(=O)C1=C(C)NC(=O)NC1c1cn(-c2ccccc2)nc1-c1ccccc1 (configuration not stated)	Marburg entry inh inconclusive (no result: HCV inhibitor)
CC(C)c1cc(C(=O)NCc2ccc(F)cc2)no1	Marburg entry inh inconclusive (no result: HCV inhibitor)
COc1ccc(-c2c(-c3ccc(OC)nc3)c3ccccc3n2C)cc1	HCV inhibitor 22.4µM (no result: Marburg entry inh, Lassa entry inh)
CC1CN(C(=O)c2ccccc2OCc2ccc(Cl)cc2Cl)CC(C)O1 (configuration not stated)	HCV inhibitor 14µM, HCMV antiviral inconclusive (no result: Marburg entry inh, Lassa entry inh)
NC(=O)c1cc([N+](=O)[O-])ccc1NCc1ccc(F)cc1	HCV inhibitor 2.5µM, HCMV antiviral -81 (no result: Marburg entry inh, Lassa entry inh)
CCN(CC)c1ccc(NC(=O)CN2C(=O)CSc3ncccc32)c(C)c1	FMDV antiviral inconclusive, HCV inhibitor 3.5µM, HCMV antiviral -86 (no result: Marburg entry inh, Lassa entry inh)
O=C(COC(=O)c1ccc[nH]c1=O)NCCCc1ccccc1	none (no result: Marburg entry inh, Lassa entry inh)
Cc1ccc(S(=O)(=O)NCc2ccccc2)cc1C(=O)NCC1CCCO1 (configuration not stated)	none
Cc1nc(SCC(=O)NCc2ccco2)c2c(C)c(C)sc2n1	HCV inhibitor inconclusive, Marburg entry inh 15µM, Lassa entry inh inconclusive
COc1cc(C(=O)OCc2cccc(S(=O)(=O)N3CCOCC3)c2)ccc1OCC(C)C	HCV inhibitor 10µM (no result: Marburg entry inh, Lassa entry inh)
Cc1ccccc1OCCn1c(=N)n(C(C)C)c2ccccc21	FMDV antiviral inconclusive, Marburg entry inh inconclusive, HCMV antiviral -69 (no result: HCV inhibitor)
O=[N+]([O-])c1ccc(-c2ccc(S(=O)(=O)NCCN3CCCC3)cc2)cc1	HCV inhibitor 10µM, Marburg entry inh 18µM, Lassa entry inh inconclusive, HCMV antiviral -71
O=C(Nc1cc(-c2nc3ccccc3o2)ccc1Cl)c1ccc(N2CCCCC2)c([N+](=O)[O-])c1	Marburg entry inh inconclusive (no result: HCV inhibitor)
CCC(C)Oc1cccc(C(=O)Nc2ccccc2N2CCOCC2)c1 (configuration not stated)	HCV inhibitor 7.1µM, Lassa entry inh inconclusive
N/C(=N\OC(=O)c1cccc(Cn2cc(C(F)(F)F)ccc2=O)c1)c1ccc(Cl)cc1	FMDV antiviral inconclusive, HCMV antiviral -64
COc1ccc(C(=O)N2c3ccccc3C(C)(c3ccc(Cl)cc3)CC2(C)C)cc1 (configuration not stated)	HCMV antiviral -93 (no result: HCV inhibitor, Marburg entry inh)
Cn1cccc1C(=O)NC(=O)COC(=O)CCNS(=O)(=O)c1cccc(C(F)(F)F)c1	none (no result: Marburg entry inh, Lassa entry inh)
Cc1sc2ncnc(NCC(c3ccccc3)N(C)C)c2c1C (configuration not stated)	FMDV antiviral inconclusive, HCV inhibitor inconclusive, Marburg entry inh inconclusive
COC(=O)C(CCSC)NC(=O)c1c(C)oc2ncn(CC(C)C)c(=O)c12 (configuration not stated)	none (no result: HCV inhibitor, Marburg entry inh)
Cc1cccc(-n2c(-c3csc4ccccc34)n[nH]c2=S)c1	HCMV antiviral -70
S=C(NC1CCCC1)N1CCN(C/C=C/c2ccccc2)CC1	FMDV antiviral inconclusive, HCV inhibitor 10µM, Marburg entry inh inconclusive, HCMV antiviral -64.3
CCN(CC)c1nc(NNC(=O)c2ccccc2)nc(N(CC)CC)n1	HCMV antiviral -70
COc1ccccc1NC(=O)c1nc(SCc2ccc(F)cc2)ncc1Cl	none (no result: HCV inhibitor)
N=NC(=O)c1ccccc1Nc1c(O)[nH]c2ccccc12	FMDV antiviral inconclusive, Marburg entry inh inconclusive, Lassa entry inh 6.31µM
CCCN(CCC)C(=O)Cn1c(SCc2cccc(C(F)(F)F)c2)nc2cccnc21	none (no result: HCV inhibitor, Marburg entry inh)
COc1ccc(-c2nc(CCNC(=O)c3ccco3)cs2)cc1OC	HCV inhibitor inconclusive, Marburg entry inh inconclusive, Lassa entry inh inconclusive, HCMV antiviral -101.1
COc1ccc(C2=NC(C)(C)Cc3cc(OC)c(OC)cc32)cc1OC	none (no result: Marburg entry inh, Lassa entry inh)
Cc1cc(C)cc(NC(=S)/N=C(\N)Nc2nc(C)c3ccccc3n2)c1	FMDV antiviral inconclusive, HCV inhibitor inconclusive, Marburg entry inh inconclusive, HCMV antiviral -79.1
CCN(CC)CCNc1ccc(CO)c2sc3ccccc3c(=O)c12	FMDV antiviral inconclusive, HCV inhibitor inconclusive, Marburg entry inh 11.2µM, Lassa entry inh inconclusive, HCMV antiviral -95.8
COC(=O)Nc1nc(-c2ccc(F)cc2)c(C)s1	HCV inhibitor inconclusive, Lassa entry inh inconclusive, HCMV antiviral inconclusive
Cc1ccc2c(c1)-n1c(nc3ccc(C)cc3c1=O)C(Cc1ccccc1)NC2=O (configuration not stated)	none (no result: FMDV antiviral, Marburg entry inh, Lassa entry inh, HCMV antiviral)
CCOc1ccccc1CNC(=O)c1ccc(Cn2c(=O)c3cccn3c3cccnc32)cc1	none (no result: HCV inhibitor, Marburg entry inh)
CC(NC(=O)/C(C#N)=C/c1ccc([N+](=O)[O-])o1)c1ccccc1 (configuration not stated)	FMDV antiviral 28µM, HCV inhibitor inconclusive, Marburg entry inh inconclusive, Lassa entry inh inconclusive, HCMV antiviral -101
N#Cc1cccc(NC(=O)c2cc(C3CCCCN3C(=O)C3CC3)on2)c1 (configuration not stated)	FMDV antiviral inconclusive, HCMV antiviral -63 (no result: HCV inhibitor, Marburg entry inh, Lassa entry inh)
Cc1cccc(-c2nnc(SCc3nc4ccccc4[nH]3)n2Cc2ccco2)c1	HCV inhibitor inconclusive, Marburg entry inh inconclusive, Lassa entry inh inconclusive, HCMV antiviral -60.6
